Consider seven sequences from PMC7862700, “An all-to-all approach to the identification of sequence-specific readers for epigenetic DNA modifications on cytosine”.

What all share (assay): DAPPL (digital affinity profiling via proximity ligation, sequencing); 10 mM Tris-HCl pH 7.5, 50 mM NaCl, 1 mM DTT, 4% glycerol, room temperature, 30 min; GST-TFs on glutathione beads, 16-mer random dsDNA library, 0.1% formaldehyde crosslink after washing; high values mean tight binding
Holding throughout (conditions): protein: recombinant; tags: N-terminal GST; dsDNA, one strand shown

The target of one assay is T1, ERF (Homo sapiens, UniProt P50548 1-548).
T1 sequence: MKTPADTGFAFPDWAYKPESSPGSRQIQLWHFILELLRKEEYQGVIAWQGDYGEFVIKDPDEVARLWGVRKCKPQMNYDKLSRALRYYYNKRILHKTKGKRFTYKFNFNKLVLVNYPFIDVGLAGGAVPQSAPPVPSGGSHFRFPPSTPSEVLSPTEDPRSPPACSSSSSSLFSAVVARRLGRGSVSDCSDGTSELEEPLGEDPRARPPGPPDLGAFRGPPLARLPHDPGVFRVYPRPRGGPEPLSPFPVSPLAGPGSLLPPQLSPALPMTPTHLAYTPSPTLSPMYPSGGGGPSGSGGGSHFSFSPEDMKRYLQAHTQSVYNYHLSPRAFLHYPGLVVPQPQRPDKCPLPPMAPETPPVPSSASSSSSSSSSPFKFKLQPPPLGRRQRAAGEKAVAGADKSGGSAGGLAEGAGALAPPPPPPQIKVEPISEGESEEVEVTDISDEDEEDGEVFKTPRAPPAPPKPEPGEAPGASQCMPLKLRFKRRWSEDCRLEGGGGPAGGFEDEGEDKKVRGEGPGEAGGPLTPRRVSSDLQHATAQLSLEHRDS
In a few lines:
(§1)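 In yeast, human transcription factors were expressed with a GST fusion, then pulled down on glutathione beads and given DNA barcodes. Pooled with a tag-only sample, they were exposed to 200 nmole of a 16-mer random double-stranded DNA library (Tris/NaCl/DTT/glycerol buffer, room temperature, 30 min), washed, crosslinked with 0.1% formaldehyde, proximity-ligated using BsaI/T4 ligase for 1 h at 37 °C, PCR-amplified and read on an Illumina NextSeq500. Each hexamer's frequency of reads for a factor, divided by the matching frequency for the tag-only sample, gives the binding signal.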

The next assay has as its target T2, ETV3L (Homo sapiens, UniProt Q6ZN32 1-361).
T2 sequence: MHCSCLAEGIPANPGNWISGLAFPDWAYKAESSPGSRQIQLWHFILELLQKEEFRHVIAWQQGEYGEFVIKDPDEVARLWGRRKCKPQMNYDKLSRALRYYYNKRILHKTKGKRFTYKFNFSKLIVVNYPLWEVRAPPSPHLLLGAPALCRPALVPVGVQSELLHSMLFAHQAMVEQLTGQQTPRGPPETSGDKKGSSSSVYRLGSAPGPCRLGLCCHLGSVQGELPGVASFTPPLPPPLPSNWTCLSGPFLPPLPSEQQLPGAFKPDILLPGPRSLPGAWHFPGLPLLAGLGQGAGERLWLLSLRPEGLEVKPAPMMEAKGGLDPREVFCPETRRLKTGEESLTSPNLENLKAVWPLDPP
The method, boiled down:
as §1

The target in the next assay is T3, ETS2 (Homo sapiens, UniProt P15036 1-469).
T3 sequence: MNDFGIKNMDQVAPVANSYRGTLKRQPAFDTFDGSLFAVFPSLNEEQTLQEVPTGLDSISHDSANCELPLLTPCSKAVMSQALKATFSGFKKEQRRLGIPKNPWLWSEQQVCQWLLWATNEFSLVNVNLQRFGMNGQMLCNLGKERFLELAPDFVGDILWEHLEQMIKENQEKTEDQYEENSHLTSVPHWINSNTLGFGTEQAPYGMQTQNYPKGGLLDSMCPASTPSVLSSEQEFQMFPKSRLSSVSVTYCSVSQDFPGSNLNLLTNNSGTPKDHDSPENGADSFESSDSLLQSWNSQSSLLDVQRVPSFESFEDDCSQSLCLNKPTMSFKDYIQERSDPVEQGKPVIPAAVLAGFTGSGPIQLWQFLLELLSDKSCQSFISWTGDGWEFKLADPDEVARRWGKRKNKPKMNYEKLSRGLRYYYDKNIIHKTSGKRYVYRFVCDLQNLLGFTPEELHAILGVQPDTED
The method, boiled down:
as §1

Another assay concerns the target T4, SPDEF (Homo sapiens, UniProt O95238 1-335).
T4 sequence: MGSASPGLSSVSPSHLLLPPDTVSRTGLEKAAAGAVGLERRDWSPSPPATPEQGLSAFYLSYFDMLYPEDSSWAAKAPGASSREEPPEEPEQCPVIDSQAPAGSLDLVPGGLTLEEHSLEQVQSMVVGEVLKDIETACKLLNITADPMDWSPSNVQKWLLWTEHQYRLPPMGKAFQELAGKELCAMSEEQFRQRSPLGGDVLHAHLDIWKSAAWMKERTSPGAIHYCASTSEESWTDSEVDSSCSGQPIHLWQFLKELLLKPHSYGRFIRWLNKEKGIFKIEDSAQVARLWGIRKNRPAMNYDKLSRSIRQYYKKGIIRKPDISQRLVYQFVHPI
The method, boiled down: as §1

In the next assay the target is T5, ETV7 (Homo sapiens, UniProt Q9Y603 1-341).
T5 sequence: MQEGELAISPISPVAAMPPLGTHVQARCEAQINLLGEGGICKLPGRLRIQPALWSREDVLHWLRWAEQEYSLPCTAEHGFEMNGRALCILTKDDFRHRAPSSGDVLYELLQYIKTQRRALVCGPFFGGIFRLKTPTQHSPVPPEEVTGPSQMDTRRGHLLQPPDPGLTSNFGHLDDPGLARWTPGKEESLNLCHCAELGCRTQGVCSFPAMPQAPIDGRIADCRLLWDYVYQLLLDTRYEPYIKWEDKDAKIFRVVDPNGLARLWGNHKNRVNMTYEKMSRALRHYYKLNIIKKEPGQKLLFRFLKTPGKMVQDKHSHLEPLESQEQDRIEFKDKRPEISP
In a few lines:
as §1

The target of the next assay is T6, ELF5 (Homo sapiens, UniProt Q9UKW6-2 1-255).
T6 sequence: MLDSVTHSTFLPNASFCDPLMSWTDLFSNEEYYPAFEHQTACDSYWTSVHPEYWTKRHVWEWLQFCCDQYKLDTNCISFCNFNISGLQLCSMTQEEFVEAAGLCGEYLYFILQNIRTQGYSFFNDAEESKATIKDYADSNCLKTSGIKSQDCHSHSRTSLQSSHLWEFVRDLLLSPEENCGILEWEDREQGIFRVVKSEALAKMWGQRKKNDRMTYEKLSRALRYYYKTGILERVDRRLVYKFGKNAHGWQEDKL
The method, boiled down: as §1

A further assay has as its target T7, ETV3 (Homo sapiens, UniProt P41162-2 1-143).
T7 sequence: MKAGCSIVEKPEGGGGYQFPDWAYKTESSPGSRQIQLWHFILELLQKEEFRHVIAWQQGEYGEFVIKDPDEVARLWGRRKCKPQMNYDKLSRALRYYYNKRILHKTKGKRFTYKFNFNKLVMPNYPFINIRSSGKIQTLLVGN
The method, boiled down: as §1

A further assay addresses ETV6 (Homo sapiens, UniProt P41212 1-452). In a few lines: as §1

Chain of ETV6 (P41212 whole entry): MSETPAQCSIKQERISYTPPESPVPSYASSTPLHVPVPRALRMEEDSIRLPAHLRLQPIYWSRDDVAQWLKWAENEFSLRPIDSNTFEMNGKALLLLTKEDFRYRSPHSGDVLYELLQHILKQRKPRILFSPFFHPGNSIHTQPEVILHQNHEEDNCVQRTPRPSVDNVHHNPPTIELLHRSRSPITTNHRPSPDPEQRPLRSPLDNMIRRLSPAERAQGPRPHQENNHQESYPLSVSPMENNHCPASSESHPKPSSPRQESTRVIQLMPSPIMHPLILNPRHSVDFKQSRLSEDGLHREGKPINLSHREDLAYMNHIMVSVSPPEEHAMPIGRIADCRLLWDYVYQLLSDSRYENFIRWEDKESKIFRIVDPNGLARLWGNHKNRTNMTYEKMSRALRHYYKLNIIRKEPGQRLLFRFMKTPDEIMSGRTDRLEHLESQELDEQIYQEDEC

Regarding CAACAT, the binding signal in the assay with ERF was 1.23 fold enrichment (6-mer frequency, TF over GST control); in the assay with ETV3L, 1.2 fold enrichment (6-mer frequency, TF over GST control); with ETS2 it was 1.17 fold enrichment (6-mer frequency, TF over GST control); with SPDEF, 1.17 fold enrichment (6-mer frequency, TF over GST control); with ETV7, 1.08 fold enrichment (6-mer frequency, TF over GST control); in the assay with ELF5, 1.16 fold enrichment (6-mer frequency, TF over GST control). For the same sequence, the binding signal with ETV3 is 1.22 fold enrichment (6-mer frequency, TF over GST control); with ETV6 it was 1.09 fold enrichment (6-mer frequency, TF over GST control).

On to GATATG, for which the binding signal with ERF was 1.09 fold enrichment (6-mer frequency, TF over GST control); in the assay with ETV3L, 1.08 fold enrichment (6-mer frequency, TF over GST control); in the assay with ETS2, 1.18 fold enrichment (6-mer frequency, TF over GST control); with SPDEF, 1.24 fold enrichment (6-mer frequency, TF over GST control); with ETV7 it was 1.07 fold enrichment (6-mer frequency, TF over GST control); with ELF5, 1.14 fold enrichment (6-mer frequency, TF over GST control). The binding signal was 1.12 fold enrichment (6-mer frequency, TF over GST control) in the assay with ETV3 and 1.04 fold enrichment (6-mer frequency, TF over GST control) with ETV6.

Consider TCTAAC, for which the binding signal with ERF is 1.22 fold enrichment (6-mer frequency, TF over GST control); with ETV3L, 1.19 fold enrichment (6-mer frequency, TF over GST control); with ETS2 it was 1.19 fold enrichment (6-mer frequency, TF over GST control); in the assay with SPDEF it was 1.14 fold enrichment (6-mer frequency, TF over GST control); with ETV7, 1.29 fold enrichment (6-mer frequency, TF over GST control); in the assay with ELF5, 1.15 fold enrichment (6-mer frequency, TF over GST control). Further, the binding signal with ETV3 was 1.18 fold enrichment (6-mer frequency, TF over GST control); in the assay with ETV6, 1.22 fold enrichment (6-mer frequency, TF over GST control).

On to CTACAA, for which the binding signal with ERF was 1.05 fold enrichment (6-mer frequency, TF over GST control); with ETV3L, 1.15 fold enrichment (6-mer frequency, TF over GST control); with ETS2, 1.16 fold enrichment (6-mer frequency, TF over GST control); with SPDEF, 1.14 fold enrichment (6-mer frequency, TF over GST control); in the assay with ETV7, 1.01 fold enrichment (6-mer frequency, TF over GST control); with ELF5 it was 1.16 fold enrichment (6-mer frequency, TF over GST control). Besides, the binding signal in the assay with ETV3 is 1.1 fold enrichment (6-mer frequency, TF over GST control); in the assay with ETV6, 1.18 fold enrichment (6-mer frequency, TF over GST control).

Turning to TATGGT, the binding signal is 1.18 fold enrichment (6-mer frequency, TF over GST control) with ERF; 1.24 fold enrichment (6-mer frequency, TF over GST control) with ETV3L; 1.33 fold enrichment (6-mer frequency, TF over GST control) with ETS2; 1.35 fold enrichment (6-mer frequency, TF over GST control) in the assay with SPDEF; 1.21 fold enrichment (6-mer frequency, TF over GST control) with ETV7; 1.24 fold enrichment (6-mer frequency, TF over GST control) with ELF5. Further, the binding signal in the assay with ETV3 is 1.34 fold enrichment (6-mer frequency, TF over GST control); with ETV6, 1.24 fold enrichment (6-mer frequency, TF over GST control).

As to TGCCAC, the binding signal was 1.14 fold enrichment (6-mer frequency, TF over GST control) with ERF; 1.28 fold enrichment (6-mer frequency, TF over GST control) in the assay with ETV3L; 1.23 fold enrichment (6-mer frequency, TF over GST control) with ETS2; 1.15 fold enrichment (6-mer frequency, TF over GST control) with SPDEF; 1.21 fold enrichment (6-mer frequency, TF over GST control) with ETV7; 1.16 fold enrichment (6-mer frequency, TF over GST control) with ELF5. The binding signal with ETV3 was 1.18 fold enrichment (6-mer frequency, TF over GST control); with ETV6 it was 1.24 fold enrichment (6-mer frequency, TF over GST control).

GAAATG: the binding signal with ERF was 1.5 fold enrichment (6-mer frequency, TF over GST control); in the assay with ETV3L, 1.59 fold enrichment (6-mer frequency, TF over GST control); with ETS2, 1.63 fold enrichment (6-mer frequency, TF over GST control); with SPDEF, 1.45 fold enrichment (6-mer frequency, TF over GST control); with ETV7 it was 1.6 fold enrichment (6-mer frequency, TF over GST control); with ELF5, 1.87 fold enrichment (6-mer frequency, TF over GST control). The binding signal with ETV3 was 1.68 fold enrichment (6-mer frequency, TF over GST control); in the assay with ETV6 it was 1.75 fold enrichment (6-mer frequency, TF over GST control).
